Test results published in PubChem BioAssay (Tox21).
Inconclusive results are not listed. Active and inactive are the calls of the source. Calls come from the whole dose curve; as a rule, active = well fitted inhibition curve with a large enough effect in the repeat runs; inconclusive = weak or mixed curves; inactive = no such curve, though single readings can be large or run the other way.

Target: Cytochrome P450 2D6 (Homo sapiens) (UniProt P10635)
Assay: Cytochrome P450 Family 2 Subfamily D Member 6 (CYP2D6) small molecule antagonists: luciferase reporter qHTS assay (AID 1671196); note: nearly all actives have a fitted effect of over 50% in size
Details: P450-Glo CYP2D6 enzyme assay, luciferin luminescence, 1 h; series mostly up to 115 µM; activity change, negative = inhibition: at the top concentration
Excerpt: U.S. Tox21 Program National Center for Advancing Translational Sciences [NCATS] U.S. Environmental Protection Agency [EPA] National Institutes of Environmental Health Sciences [NIEHS] National Toxicology Program [NTP] U.S. Food and Drug Administration [FDA] Tox21 Assay Overview: Cytochrome P450 (CYP) enzymes are membrane-bound hemeproteins that play a key role in metabolism of drugs and xenobiotics. Evaluation of the effect of chemicals on CYP isozymes is useful to minimize the adverse drug reactions and toxicities in drug development process. Tox21 chemicals were tested for their effect on CYP enzyme activities by using P450-Glo (TM) screening systems (Promega Corporation, Madison, WI). These systems provide a luminescent method containing proluciferin substrates and are converted to luciferin products by CYP isozymes. The luciferin products formed are detected with a luciferin detection reagent, and the amount of light produced is proportional to CYP activity. P450-Glo (TM) CYP2D6 screening system (Catalog. No. V9890) was used to detect the compounds that interfere in CYP2D6 activity.
Tox21 Assay Protocol Summary: Two ul of enzyme-substrate mix was dispensed into medium binding white/solid 1536-well plates (Greiner Bio-One North America Inc., Monroe, NC) using a BioRaptr Flying Reagent Dispenser (FRD, Beckman Coulter, Brea, CA). […] The assay plates were incubated at room temperature for 10 min. Then 2 ul of NADPH regeneration solution was added to each well of the assay plates using an FRD and incubated at room temperature for 1 h. The reaction was stopped by adding 4 ul of detection reagent using an FRD and after 20 min incubation at room temperature the luminescence signal was measured using a ViewLux plate reader (Perkin Elmer, Shelton, CT). Data were expressed as relative luminescence units.
% is set by controls: 0 for no effect and ±100 for the full control effect; potency is the fitted concentration of half-maximal effect.

Cytochrome P450 2D6 (Homo sapiens), sequence (P10635 whole entry, looked up): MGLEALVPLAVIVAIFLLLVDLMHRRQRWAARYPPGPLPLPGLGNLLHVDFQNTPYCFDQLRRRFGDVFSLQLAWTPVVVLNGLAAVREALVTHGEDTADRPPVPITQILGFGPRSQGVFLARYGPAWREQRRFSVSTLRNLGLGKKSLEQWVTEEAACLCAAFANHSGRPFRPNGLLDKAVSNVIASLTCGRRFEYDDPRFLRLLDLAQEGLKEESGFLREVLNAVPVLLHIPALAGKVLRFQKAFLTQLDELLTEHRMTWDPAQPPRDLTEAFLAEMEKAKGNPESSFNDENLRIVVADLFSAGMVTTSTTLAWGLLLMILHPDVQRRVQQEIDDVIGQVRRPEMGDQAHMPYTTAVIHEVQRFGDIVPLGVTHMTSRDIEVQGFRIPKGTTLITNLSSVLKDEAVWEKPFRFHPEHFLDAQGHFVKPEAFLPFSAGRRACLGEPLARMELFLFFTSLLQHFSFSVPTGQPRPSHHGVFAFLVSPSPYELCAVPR

Row | SMILES | Potency | activity change, negative = inhibition
1 | NCC1CCCC(CN)C1 (stereo not given) | 14.2 µM (active) | –
2 | CCCCCCCCCCCC[N+](C)(C)CCCS(=O)(=O)[O-] | – | -21.4% (inactive)
3 | CC1C2CC(CC2C2CCCC(O)C2)C1(C)C (stereo not given) | – | -19% (inactive)
4 | O=C(C(=O)c1ccccc1)c1ccccc1 | 31.6 µM (active) | –
5 | Cc1cc2nc3ccc(=[N+](C)C)cc-3sc2cc1N | 5.49 µM (active) | –
6 | [O]=[Bi] | – | -0.389% [at 10.5 µM] (inactive)
7 | CCCCCCCC/C=C\CCCCCCCC(=O)OC | – | -6.96% (inactive)
8 | CNCCCC1c2ccccc2C=Cc2ccccc21 | 4.9 µM (active) | –
9 | Cc1nc2ccccc2s1 | – | -19.5% (inactive)
10 | CC(=O)Nc1ccccc1C | – | -9.27% (inactive)
11 | CCCCN(CCCC)CCCOC(=O)c1ccc(N)cc1 | 0.0219 µM (active) | –
12 | CC(=O)Nc1ccc(N)cc1 | 40.5 µM (active) | –
13 | COC(=O)Nc1nc2ccc(C(=O)c3cccs3)cc2[nH]1 | 38.9 µM (active) | –
14 | N#C/C(=C1/SC[C@@H](c2ccc(Cl)cc2Cl)S1)n1ccnc1 | 0.219 µM (active) | –
15 | CCCCC(=O)O[C@]1(C(=O)CO)CC[C@H]2[C@@H]3CCC4=CC(=O)CC[C@]4(C)[C@H]3[C@@H](O)C[C@@]21C | – | -27.8% [at 53 µM] (inactive)
16 | CCOC(=O)OCC | 23.3 µM (active) | –
17 | Nc1nc(Cl)nc2c1ncn2[C@@H]1O[C@H](CO)[C@@H](O)[C@@H]1F | – | -3.56% [at 53 µM] (inactive)
18 | CNC(=O)N(c1ccccc1)c1ccccc1 | 35.7 µM (active) | –
19 | CCCCCCCCCOC(C)=O | – | 2.28% (inactive)
20 | CCCCCCCCSCCO | – | -18.8% (inactive)

Row | SMILES | Potency | activity change, negative = inhibition
21 | Cc1ccc(Nc2nccc(N(C)c3ccc4c(C)n(C)nc4c3)n2)cc1S(N)(=O)=O | – | -11.8% [at 53 µM] (inactive)
22 | COCc1c(C(C)C)nc(C(C)C)c(/C=C/[C@@H](O)C[C@@H](O)CC(=O)O)c1-c1ccc(F)cc1 | inactive | –
23 | Cc1ccc(S)cc1 | – | 1.82% (inactive)
24 | CCCCCCCCCCCC(=O)[O][Sn]([CH2]CCC)([CH2]CCC)[O]C(=O)CCCCCCCCCCC | – | -14.2% [at 53 µM] (inactive)
25 | CC(C)CCCC(=O)O | – | -14.8% (inactive)
26 | CC(C)CCCCCOC(=O)CCCCC(=O)OCCCCCC(C)C | – | -11.2% (inactive)
27 | O=C(O)c1cccnc1C(=O)O | – | -23.2% (inactive)
28 | OCCSc1ccccc1 | – | -14.3% (inactive)
29 | O=C(c1ccc(O)cc1)c1ccc(Cl)cc1 | 64.7 µM (active) | –
30 | CN(C)CCOC1=Cc2ccccc2Sc2ccc(Cl)cc21 | 4.36 µM (active) | –
31 | C1COCO1 | – | -4.39% (inactive)
32 | CCOCCn1c(C2CCN(CCc3ccc(C(C)(C)C(=O)O)cc3)CC2)nc2ccccc21 | – | -10.8% [at 53 µM] (inactive)
33 | CCCCCC=CCC=CCCCCCCCC(=O)OCC | – | -30.3% [at 53 µM] (inactive)
34 | CCOC(=O)[C@@H](C)Oc1ccc(Oc2nc3ccc(Cl)cc3o2)cc1 | 31.7 µM (active) | –
35 | CC(C)=CC=O | – | -7.88% (inactive)
36 | CCC(Cc1ccccc1)(C(=O)c1ccc(N2CCOCC2)cc1)N(C)C (stereo not given) | 7.96 µM (active) | –
37 | COc1cc2ncnc(Nc3ccc(F)c(Cl)c3)c2cc1OCCCN1CCOCC1 | 13.8 µM (active) | –
38 | Cc1ccc(S(=O)(=O)NC2CCCCC2)cc1 | – | -10.9% (inactive)
39 | N#C/C(=C1\SCC(c2ccccc2Cl)S1)n1ccnc1 (stereo not given) | 2.19 µM (active) | –
40 | CC1(C)O[C@@H]2C[C@H]3[C@@H]4CCC5=CC(=O)C=C[C@]5(C)[C@H]4[C@@H](O)C[C@]3(C)[C@]2(C(=O)CO)O1 | 38.9 µM (active) | –
